The text below walks through data of the supplement of paper PMC12494721.

The test system of the test is Ruminococcus gnavus DSM 108212. Kind of test: fold change of 2-Phenylethylamine concentration vs plate DMSO controls (fold change (ratio)); higher = more amine produced, active = hit call of the paper (significant change in both replicates, either direction). The note with it: incubation time: 27 h, anaerobic, 37 °C. A digest of the protocol: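 Using LC–triple-quadrupole MS with dynamic MRM, amines were quantified against external calibration curves and corrected for drift within each batch. Samples were whole anaerobic mGAM cultures of four gut strains, grown 27 h at 37 °C from OD 0.1 before 1:1 dilution, extracted with cold acetonitrile/methanol containing 0.1% formic acid and centrifuged. Compounds were present at 20 µM final (sweeteners at 50 µM final). The numbers are fold changes versus plate DMSO controls, each the mean of 2 biological replicates.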
As for `N#Cc1cc(NC(=O)C(=O)O)c(Cl)c(NC(=O)C(=O)O)c1` [Lodoxamide] (20 µM), the “fold change of 2-Phenylethylamine concentration” value (“fold change” below) is 0.934 (inactive). The result for `O=P(O)(O)C(Cl)(Cl)P(=O)(O)O` [Clodronate disodium] (20 µM) reads 0.981 (inactive). `CC(=O)N[C@@H](CCC(N)=O)C(=O)O` [Acetyl-L-glutamine] (20 µM): the “fold change” value was 1.05 (inactive). For `CC(=O)N(CC(O)CO)c1c(I)c(C(=O)NCC(O)CO)c(I)c(C(=O)NCC(O)CO)c1I` (configuration not stated) [Iohexol] (20 µM), the “fold change” value was 1.01 (inactive). The same measure for `Cc1cc2nc3c(=O)[nH]c(=O)nc-3n(C[C@H](O)[C@H](O)[C@H](O)CO)c2cc1C` [Riboflavine] (20 µM): 1.15 (inactive). For `CC(=O)CC(c1ccc([N+](=O)[O-])cc1)c1c(O)c2ccccc2oc1=O` (configuration not stated) [Acenocoumarol] (20 µM), the “fold change” value was 1.02 (inactive). The same measure for `O=C1CCc2ccc(OCCCCN3CCN(c4cccc(Cl)c4Cl)CC3)cc2N1` [Aripiprazole] (20 µM): 0.811 (inactive); for `Nc1nc(/C(=C/CC(=O)O)C(=O)N[C@@H]2C(=O)N3C(C(=O)O)=CCS[C@H]23)cs1` [Ceftibuten] (20 µM): 1.06 (inactive); for `C=C(CC)C(=O)c1ccc(OCC(=O)O)c(Cl)c1Cl` [Ethacrynic acid] (20 µM): 0.917 (inactive). The result for `C[C@H](N[C@@H](CCc1ccccc1)C(=O)O)C(=O)N1CCC[C@H]1C(=O)O` [Enalaprilat dihydrate] (20 µM) reads 1.04 (inactive); that for `O=C1c2ccccc2S(=O)(=O)N1CCCCN1CCN(c2ncccn2)CC1` [Ipsapirone] (20 µM), 1.01 (inactive); that for `Cn1c(=O)c2c(ncn2CC2OCCO2)n(C)c1=O` [Doxofylline] (20 µM), 1.1 (inactive).
